Records with an inconclusive call do not appear.

Z-score data for ten compounds are collected here from PubChem BioAssay (NCATS).

The nature of the assay: qHTS for identification of novel therapeutic agents for treatment of microphthalmiaassociated transcription factor (MiT) renal cell carcinoma (RCC) (AID 1963991). Conditions: TFE3-RCC UOK109 viability, CellTiter-Glo, 48 h; measured here: UOK109 Z-AUC; stronger effect = lower value. In outline: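 Three TFE3-fusion RCC lines (UOK109, UOK124, UOK145), 500 cells/well in complete medium, were treated with MIPE 4.0 compounds for 48 hours at 37 C. Viability was by CellTiter-Glo luminescence, normalized to DMSO (100%) and empty wells (0%); curves fitted over 11 concentrations.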
Turning to `CC=C1NC(=O)[C@H]2CSSCCC=C[C@H](CC(=O)N[C@H](C(C)C)C(=O)N2)OC(=O)[C@H](C(C)C)NC1=O`, the z-score is -2.23. Take `COCCn1c2c([n+](Cc3cnccn3)c1C)C(=O)c1ccccc1C2=O`: the z-score is -3.55. Turning to `CCc1c2c(nc3ccc(O)cc13)-c1cc3c(c(=O)n1C2)COC(=O)[C@]3(O)CC`, the z-score was -1.63. On to `CC(NCc1ccc2c(c1)nc(NC(=O)c1ccc(-c3cn[nH]c3)s1)n2CC(C)(C)O)C(C)(C)C` (stereo not given), for which the z-score was -1.95. With `COc1cc(=C2C=c3ccccc3=N2)[nH]c1=Cc1[nH]c(C)cc1C` the figure was -1.08; with `Nc1cc(C(F)(F)F)c(-c2cc(N3CCOCC3)nc(N3CCOCC3)n2)cn1`, -0.856. Then `C[C@@]12O[C@@H](C[C@]1(O)CO)n1c3ccccc3c3c4c(c5c6ccccc6n2c5c31)CNC4=O`, with -1.64; and `O=C(Cc1ccc(-c2ccc(OCCN3CCOCC3)cc2)cn1)NCc1ccccc1`, with -1.65; and `Cc1ccc(-c2ncn(-c3ccc(Nc4nccc(-c5cccc(N6CCOCC6)c5)n4)cc3)n2)cn1`, with -1.3. Then `CC[C@@]1(O)C(=O)OCc2c1cc1n(c2=O)Cc2cc3cc(O)ccc3nc2-1`, with -0.967.
